# Several values for one entry are separate records, joined by “and”; a condition that tells them apart may be missing. Equal entries are not always repeated. Where two headings read alike, the source gives them in different places.
# Assays:
# HPK1 = conditions: concentration: 1 μM, replicates: in singlicate, n = 1
# HUNK = conditions: concentration: 1 μM, replicates: in singlicate, n = 1
# ICK = conditions: concentration: 1 μM, replicates: in singlicate, n = 1
# IGF1R = conditions: concentration: 1 μM, replicates: in singlicate, n = 1
# IKK-alpha = test system: T1, IKK-alpha; conditions: concentration: 1 μM, replicates: in singlicate, n = 1
# T1 construct: gene CHUK
# IKK-beta = test system: T2, IKK-beta; conditions: concentration: 1 μM, replicates: in singlicate, n = 1
# T2 construct: gene IKBKB
# IKK-epsilon = test system: T3, IKK-epsilon; conditions: concentration: 1 μM, replicates: in singlicate, n = 1
# T3 construct: gene IKBKE
# INSRR = conditions: concentration: 1 μM, replicates: in singlicate; n = 1
# INSR = conditions: concentration: 1 μM, replicates: in singlicate; n = 1
# IRAK1 = conditions: concentration: 1 μM, replicates: in singlicate, n = 1
# IRAK3 = conditions: concentration: 1 μM, replicates: in singlicate; n = 1
# IRAK4 = conditions: concentration: 1 μM, replicates: in singlicate; n = 1
# ITK = conditions: concentration: 1 μM, replicates: in singlicate, n = 1
# [1] = test system: JAK1(JH1domain-catalytic); conditions: concentration: 1 μM, replicates: in singlicate, n = 1
# [2] = test system: JAK1(JH2domain-pseudokinase); conditions: concentration: 1 μM, replicates: in singlicate, n = 1
# [3] = test system: JAK2(JH1domain-catalytic); conditions: concentration: 1 μM, replicates: in singlicate, n = 1
# [4] = test system: JAK3(JH1domain-catalytic); conditions: concentration: 1 μM, replicates: in singlicate; n = 1
# JNK1 = test system: T4, JNK1; conditions: concentration: 1 μM, replicates: in singlicate, n = 1
# T4 construct: gene MAPK8
# JNK2 = test system: T5, JNK2; conditions: concentration: 1 μM, replicates: in singlicate; n = 1
# T5 construct: gene MAPK9
# JNK3 = test system: T6, JNK3; conditions: concentration: 1 μM, replicates: in singlicate; n = 1
# T6 construct: gene MAPK10
# 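Note: KINOMEscan kinase panel screen.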
compound,measurement,setting,value
Cl.Cl.Cl.Fc1ccc(-c2ncn(C3CCNCC3)c2-c2ccnc(Nc3ccccc3)n2)cc1 [SB-238039],%Inh,HPK1; 1 µM,96.2% and 92.5%
same,%Inh,HUNK; 1 µM,61% and 0%
same,%Inh,ICK; 1 µM,0% and 34%
same,%Inh,IGF1R; 1 µM,37% and 0%
same,%Inh,IKK-alpha; 1 µM,34% and 0%
same,%Inh,IKK-beta; 1 µM,10% and 0%
same,%Inh,IKK-epsilon; 1 µM,0% and 3%
same,%Inh,INSRR,0%
same,%Inh,INSR,15%
same,%Inh,IRAK1; 1 µM,66% and 0%
same,%Inh,IRAK3,0%
same,%Inh,IRAK4,0%
same,%Inh,ITK; 1 µM,5% and 14%
same,%Inh,[1]; 1 µM,0% and 8%
same,%Inh,[2]; 1 µM,15% and 0%
same,%Inh,[3]; 1 µM,44% and 0%
same,%Inh,[4],0%
same,%Inh,JNK1; 1 µM,97% and 96.3%
same,%Inh,JNK2,100%
same,%Inh,JNK3,99.8%
CCc1nc(-c2cccc(C)c2)c(-c2ccnc(NCc3ccccc3)c2)s1,%Inh,HPK1,0%
same,%Inh,HUNK,0%
same,%Inh,ICK,0%
same,%Inh,IGF1R,0%
same,%Inh,IKK-alpha,15%
same,%Inh,IKK-beta,2%
same,%Inh,IKK-epsilon,0%
same,%Inh,INSRR,9%
same,%Inh,INSR,0%
same,%Inh,IRAK1,0%
same,%Inh,IRAK3,0%
same,%Inh,IRAK4,0%
same,%Inh,ITK,13%
same,%Inh,[1],7%
same,%Inh,[2],31%
same,%Inh,[3],0%
same,%Inh,[4],4%
same,%Inh,JNK1,0%
same,%Inh,JNK2,8%
same,%Inh,JNK3,20%
c1ccc(-c2n[nH]cc2-c2ccnc3ccccc23)nc1 [GW271431],%Inh,HPK1,27%
same,%Inh,HUNK,4%
same,%Inh,ICK,0%
same,%Inh,IGF1R,12%
same,%Inh,IKK-alpha,0%
same,%Inh,IKK-beta,0%
same,%Inh,IKK-epsilon,22%
same,%Inh,INSRR,1%
same,%Inh,INSR,6%
same,%Inh,IRAK1,6%
same,%Inh,IRAK3,0%
same,%Inh,IRAK4,6%
same,%Inh,ITK,14%
same,%Inh,[1],10%
same,%Inh,[2],0%
same,%Inh,[3],3%
same,%Inh,[4],0%
same,%Inh,JNK1,17%
same,%Inh,JNK2,33%
same,%Inh,JNK3,12%
CC(C)Oc1ccc2c(-c3ccnc(Nc4ccc(N5CCN(C)CC5)cc4)n3)cnn2n1 [GW696155],%Inh,HPK1,54%
same,%Inh,HUNK,0%
same,%Inh,ICK,49%
same,%Inh,IGF1R,0%
same,%Inh,IKK-alpha,100%
same,%Inh,IKK-beta,100%
same,%Inh,IKK-epsilon,54%
same,%Inh,INSRR,0%
same,%Inh,INSR,21%
same,%Inh,IRAK1,99.9%
same,%Inh,IRAK3,94.2%
same,%Inh,IRAK4,60%
same,%Inh,ITK,0%
same,%Inh,[1],48%
same,%Inh,[2],93.5%
same,%Inh,[3],99.4%
same,%Inh,[4],100%
same,%Inh,JNK1,100%
same,%Inh,JNK2,99.7%
same,%Inh,JNK3,99.9%
Cc1cccc(-c2nc(-c3ccc(S(C)(=O)=O)cc3)sc2-c2ccncc2)c1,%Inh,HPK1,0%
same,%Inh,HUNK,0%
same,%Inh,ICK,0%
same,%Inh,IGF1R,7%
same,%Inh,IKK-alpha,0%
same,%Inh,IKK-beta,1%
same,%Inh,IKK-epsilon,0%
same,%Inh,INSRR,7%
same,%Inh,INSR,8%
same,%Inh,IRAK1,18%
same,%Inh,IRAK3,33%
same,%Inh,IRAK4,15%
same,%Inh,ITK,19%
same,%Inh,[1],15%
same,%Inh,[2],17%
same,%Inh,[3],0%
same,%Inh,[4],6%
same,%Inh,JNK1,26%
same,%Inh,JNK2,28%
same,%Inh,JNK3,33%
CCn1cnc2c(N)ncnc21 [GW345098],%Inh,HPK1,0%
same,%Inh,HUNK,4%
same,%Inh,ICK,0%
same,%Inh,IGF1R,3%
same,%Inh,IKK-alpha,0%
same,%Inh,IKK-beta,4%
same,%Inh,IKK-epsilon,0%
same,%Inh,INSRR,0%
same,%Inh,INSR,10%
same,%Inh,IRAK1,0%
same,%Inh,IRAK3,10%
same,%Inh,IRAK4,0%
same,%Inh,ITK,16%
same,%Inh,[1],10%
same,%Inh,[2],19%
same,%Inh,[3],7%
same,%Inh,[4],17%
same,%Inh,JNK1,16%
same,%Inh,JNK2,0%
same,%Inh,JNK3,0%
NCC(NC(=O)c1cc(-c2cn[nH]c2)c(-c2ccnc3[nH]ccc23)s1)c1ccccc1.O=C(O)C(F)(F)F.O=C(O)C(F)(F)F (stereo not drawn) [GSK1325775],%Inh,HPK1,63%
same,%Inh,HUNK,0%
same,%Inh,ICK,3%
same,%Inh,IGF1R,0%
same,%Inh,IKK-alpha,54%
same,%Inh,IKK-beta,79%
same,%Inh,IKK-epsilon,24%
same,%Inh,INSRR,0%
same,%Inh,INSR,3%
same,%Inh,IRAK1,93.6%
same,%Inh,IRAK3,0%
same,%Inh,IRAK4,21%
same,%Inh,ITK,7%
same,%Inh,[1],45%
same,%Inh,[2],11%
same,%Inh,[3],95.7%
same,%Inh,[4],100%
same,%Inh,JNK1,40%
same,%Inh,JNK2,7%
same,%Inh,JNK3,12%
N#Cc1c(N2CCOCC2)sc(-c2ccn[nH]2)c1-c1ccc(Cl)cc1,%Inh,HPK1,0%
same,%Inh,HUNK,16%
same,%Inh,ICK,24%
same,%Inh,IGF1R,0%
same,%Inh,IKK-alpha,10%
same,%Inh,IKK-beta,25%
same,%Inh,IKK-epsilon,0%
same,%Inh,INSRR,0%
same,%Inh,INSR,0%
same,%Inh,IRAK1,20%
same,%Inh,IRAK3,16%
same,%Inh,IRAK4,1%
same,%Inh,ITK,6%
same,%Inh,[1],0%
same,%Inh,[2],29%
same,%Inh,[3],22%
same,%Inh,[4],0%
same,%Inh,JNK1,40%
same,%Inh,JNK2,23%
same,%Inh,JNK3,43%
Cc1cn2c(=O)cc(N3CCOCC3)nc2n1Cc1cccc(Cl)c1Cl [GSK2334006],%Inh,HPK1,30%
same,%Inh,HUNK,9%
same,%Inh,ICK,12%
same,%Inh,IGF1R,0%
same,%Inh,IKK-alpha,7%
same,%Inh,IKK-beta,18%
same,%Inh,IKK-epsilon,3%
same,%Inh,INSRR,28%
same,%Inh,INSR,0%
same,%Inh,IRAK1,0%
same,%Inh,IRAK3,13%
same,%Inh,IRAK4,5%
same,%Inh,ITK,14%
same,%Inh,[1],2%
same,%Inh,[2],0%
same,%Inh,[3],2%
same,%Inh,[4],0%
same,%Inh,JNK1,18%
same,%Inh,JNK2,16%
same,%Inh,JNK3,6%

# — publication PMC5540273 (PLoS ONE, 2017)
